# Experimental data reported in PubChem BioAssay AID488890 (Southern Research Specialized Biocontainment Screening …, 2010).
# Among all 320,000 compounds or so, about 1,300 (0.41%) were called active. Roughly 3% stayed inconclusive and do not appear here. How the calls were made is not given here. These entries were drawn from the full list. Results with a measured potency or affinity are listed apart.
# Experiment: growth inhibition of non-replicating M. tuberculosis (AID 488890);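 further: plate controls were DMSO cells for no effect and high antibiotic wells for full effect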
# Details: Mycobacterium tuberculosis non-replicating, at 25 µM, stronger effect = higher value
row,SMILES,inhibition [%]
1,Nc1nc2nc(SCC(=O)N3CCCc4ccccc43)[nH]c2c(=O)[nH]1,0.84
2,CN(C)CCn1c2c(c(SCC(=O)Nc3ccc4c(c3)OCCO4)nc1=O)CCC2,-16.4
3,CC1CCN(C(=O)COC(=O)c2cc(Cl)cc(Cl)c2N)CC1,78.5
4,O=C(CNC(=O)c1ccc(Br)o1)NC1CCCCCC1,-0.81
5,Nc1c(Cl)cc(Cl)cc1C(=O)OCC(=O)N1CCOCC1,17.1
6,O=C(COC(=O)c1ccc(Br)cc1)NC1CCCC1,46.5
7,O=C(OCCN1C(=O)c2ccccc2C1=O)c1ccco1,15.3
8,O=C(OCCCN1C(=O)c2ccccc2C1=O)c1ccco1,10.6
9,Cc1ccc(C(=O)OCC(=O)NC2CCCCC2)o1,36.7
10,O=C(COC(=O)c1cc([N+](=O)[O-])ccc1Cl)NC1CCCC1,73.8
11,CCc1ccc(CNC(=O)CN2C(=O)COc3ccccc32)cc1,14.8
12,COc1ccc(S(=O)(=O)N2CCCC2CNC(=O)C(=O)NCc2ccc3c(c2)OCO3)cc1 (centres undefined),10.3
13,COC(=O)CCC(=O)OC1(C)C(=O)C=C2C=C(C3CC3)N(C3CCCC3)C=C2C1=O (centres undefined),21.8
14,NC1=NC(=O)/C(=C/c2ccc(-c3ccc(S(N)(=O)=O)cc3)o2)S1,-4.9
15,Cc1ccc2c(C(=O)CN3CCN(C(=O)c4ccco4)CC3)c(C)[nH]c2c1,14
16,O=C(NC1CCCCC1)C(c1cccnc1)N(C(=O)c1ccc(Cl)nc1)C1CCCCC1 (centres undefined),20.7
17,O=C(NC(=S)Nc1ccc2[nH]c(=O)[nH]c2c1)c1ccccc1[N+](=O)[O-],-4.02
18,CCNC(=O)CSc1nnc(-c2ccccc2)n1-c1ccc(OCC)cc1,12
19,O=C1CSC(=Nc2cccc([N+](=O)[O-])c2)N1,17.5
20,O=C(OCC(=O)N1CCCC1)c1cccc(Br)c1,67.8
21,O=C(OCC(=O)N1CCCC1)c1cc([N+](=O)[O-])ccc1Cl,67.6
22,O=C(COC(=O)c1ccc([N+](=O)[O-])o1)NCCCc1ccccc1,73.4
23,O=C(COC(=O)c1ccc(Br)o1)NCCNC(=O)COC(=O)c1ccc(Br)o1,0.38

row,SMILES,inhibition [%]
1,Nc1cccc(CP(=O)(c2ccccc2)c2ccccc2)c1,1.01
2,COc1cc(NC(=O)c2ccccc2-n2cnnn2)cc(OC)c1,10.3
3,COc1ccc(C2C(C(C)=O)=C(O)C(=O)N2c2ccc(Br)cc2)cc1 (centres undefined),29.9
4,COC(=O)CSc1nnc(-c2ccncc2)o1,-0.32
5,COC(=O)c1ccc(CSc2nnc(-c3ccncc3)n2Cc2ccccc2)o1,12.6
6,Cc1ccc(OCC(=O)OC(C)C(=O)NC2CCCCC2C)cc1C (centres undefined),65.7
7,Cc1c(C(=O)NCc2ccccc2CN2CCCC2)oc2ccc(F)cc12,42
8,Cc1nc(C)c(C(=O)Nc2ccccc2)s1,-13.4
9,COc1ccc(NC(=O)Nc2nc3ccccc3s2)cc1,-4.36
10,Cc1nc(Cl)sc1C(=O)Nc1ccccc1,-6.17
11,O=C(NCc1ccccc1)c1nc2ccccc2s1,79.5
12,O=C(NCc1ccco1)c1cccnc1-c1nc2ccccc2s1,27.7
13,COc1ccc(OC)c(NC(=O)c2nc3ccccc3s2)c1,-0.73
14,CN(C(=O)COC(=O)CSc1cc(Cl)ccc1Cl)c1c(N)n(Cc2ccccc2)c(=O)[nH]c1=O,7.95
15,COc1ccc(CC2C(=O)OC(C)(C)OC2=O)c(Cl)c1OC,-14.3
16,CCCC1=C(C(=O)OCC)C(c2cccnc2)n2nc(C)nc2N1 (centres undefined),-11.9
17,COCCn1c(=O)c2c(nc3n2CC(C)CN3CCc2ccccc2)n(C)c1=O (centres undefined),22.9
18,Cc1[nH]c(=O)[nH]c(=O)c1S(=O)(=O)N1CCN(c2ccccc2F)CC1,-5.44
19,COc1ccc(OC)c(C(=O)c2oc3ccccc3c2NC(C)=O)c1,-5.83
20,CCOC(=O)c1sc(=S)n(-c2ccc3c(c2)OCO3)c1N,1.96
21,N/C(=N\OC(=O)c1ccc(Cl)cc1)c1ccc(Cl)cc1,69.9
22,N/C(=N\OC(=O)c1ccccc1Cl)c1ccccn1,-3.97
23,N/C(=N\OC(=O)c1ccccc1Cl)c1cccc([N+](=O)[O-])c1,66.7

row,SMILES,inhibition [%]
1,N/C(=N\OC(=O)c1ccc(Cl)cc1)c1ccccn1,28.3
2,C=CCOC(=O)c1cn(CC)c2nc(C)ccc2c1=O,-10.5
3,CCOC(=O)C1(Cc2cccc(Cl)c2)CCCN(C(=O)c2ccoc2C)C1 (centres undefined),33.8
4,CCOC(=O)NC(CC(=O)O)c1ccc(OC)cc1 (centres undefined),-4.02
5,CCn1c(C)nc2cc(C(=O)N/N=C/c3ccc(N4CCOCC4)cc3)ccc21,33
6,c1ccc2c(c1)CC(N1CCCCC1)c1ccccc1S2 (centres undefined),72.9
7,CN1CCN(C2Cc3ccccc3Sc3ccc(Cl)cc32)CC1 (centres undefined),76.8
8,CCOC(=O)C1(Cc2ccc(OC)cc2)CCN(C(=O)c2cncs2)CC1,-27.1
9,CCOC(=O)c1ccc(NC(=O)NCc2ccncc2)cc1,15.4
10,CCc1ccc(N2C(=O)c3cc(N4CCOCC4)c([N+](=O)[O-])cc3C2=O)cc1,1.14
11,O=[N+]([O-])c1ccc(CSc2nnc3ccccn23)cc1,1.79
12,CCc1ccc(NC(=O)CCCn2nc(CC)n3c(cc4occc43)c2=O)cc1,21.1
13,CSc1ccc(CCNC(=O)CCc2nnc3ccc(N4CCC5(CC4)OCCO5)nn23)cc1,11.6
14,COc1ccccc1-c1nc2ccc(Cl)cc2c(=O)n1O,11.4
15,O=C(Nn1c(-c2ccc(Br)cc2)nc2ccccc2c1=O)c1ccc([N+](=O)[O-])cc1,20.4
16,O=c1c2ccccc2nc(-c2ccc([N+](=O)[O-])cc2)n1-c1ccccc1,-1.75
17,Cc1nc2ccc([N+](=O)[O-])cc2c(=O)n1Cc1ccc(Br)cc1,-9.44
18,Cc1nc2ccc(Cl)cc2c(=O)n1-c1ccc([N+](=O)[O-])cc1,36.5
19,Cc1ccc(-c2nc3ccc(Cl)cc3c(=O)n2O)cc1,69.6
20,Nn1c(-c2ccccc2)nc2cc(Cl)ccc2c1=O,-0.74
21,Cc1nc2ccc([N+](=O)[O-])cc2c(=O)n1Cc1ccc(Cl)cc1,-5.97
22,CCCNC(=O)c1ccc(Cn2c(=S)[nH]c3c([nH]c4ccc(OC)cc43)c2=O)cc1,-43.9
23,CC1Cc2cc(S(=O)(=O)N3CCN(c4ccccc4F)CC3)ccc2N1C(=O)C1CC1 (centres undefined),31.8

row,SMILES,inhibition [%]
1,CC1Sc2ccc(S(=O)(=O)CCC(=O)N3CCN(c4ccccc4)CC3)cc2NC1=O (centres undefined),12.1
2,COC(=O)C1=C(C)NC(=O)CC1c1cc2c(cc1Br)OCO2 (centres undefined),-0.49
3,Cc1ccccc1C(=O)N1CCN(c2ncccn2)CC1,-10.1
4,CCOC(=O)c1ccc(S(=O)(=O)NC2CC2)cc1,0.31
5,COc1ccc(COC(=O)CN2C(=O)NC3(CC(C)CC(C)(C)C3)C2=O)cc1F (centres undefined),7.47
6,CC(C)C[C@H](NC(=O)c1nc[nH]c1C(=O)NCCCCCN)C(=O)OCc1ccccc1,18.5
7,CCN(CC(=O)Nc1ccc(OC)cc1)C(=O)c1cc2c(s1)CCCCC2,12.4
8,CSc1nnc(SCC(=O)Nc2ccc3[nH]c(=O)[nH]c3c2)s1,-17
9,COc1ccccc1NC(=O)CN1C(=O)COc2ccc(S(=O)(=O)N3CCC(C)CC3)cc21,9.4
10,O=S(=O)(c1cccc2nsnc12)N1CCc2ccccc2C1,3.1
11,CC1CCCN(CCOCCSc2ccccc2)C1 (centres undefined),13.4
12,Clc1ccc(SCCCN2CCCCC2)cc1,5.39
13,COc1ccc(S(=O)(=O)N2CCCC(C(=O)NC3CCCCC3)C2)cc1 (centres undefined),-6.21
14,CCOC(=O)CN(C#N)c1nc(C)cc(C)n1,1.75
15,COC(=O)CN(C#N)c1nc(OC)nc(N(C)C)n1,2.2
16,O=C(COc1ccccc1)Nc1nc2ccccc2[nH]1,75.5
17,O=C(COc1cccc2ccccc12)Nc1cc(Cl)ccc1C(=O)O,69.4
18,CN(c1cccc(Cl)c1)S(=O)(=O)c1cccc(C(=O)Nc2nc3ccccc3[nH]2)c1,7.4
19,CCOc1ccccc1OCCCC(=O)Nc1nc2ccccc2[nH]1,12.7
20,COc1ccc(Cl)cc1C(=O)Nc1nc2ccccc2[nH]1,62.4
21,CCOc1ccccc1OCC(=O)Nc1nc2ccccc2[nH]1,34.2
22,COc1ccc(C(=O)Nc2nc3ccccc3[nH]2)cc1OC,22.2
23,O=C(COc1ccccc1C(=O)O)Nc1cccc2ccccc12,15.8

row,SMILES,inhibition [%]
1,CCN(CC)S(=O)(=O)c1ccc(NC(=O)c2cccs2)cc1,-5.05
2,O=C(COc1ccccc1C(=O)Nc1ccccc1)c1ccc(F)cc1,2.88
3,Cc1sc(NC(=O)C2CSC3(C)CCC(=O)N23)nc1-c1ccc(F)cc1 (centres undefined),23.3
4,CNC(=O)C1CCC(=O)N1Cc1ccccc1Cl (centres undefined),-5.58
5,Cc1[nH]c2ccccc2c1CC#N,-7.72
6,COC(=O)CNC(=O)COC(=O)/C=C/c1cccs1,-8.45
7,CN(C)c1ccc(C=C2C(=O)OC(C)(C(C)(C)C)OC2=O)cc1 (centres undefined),-8.32
8,COc1ccc(/C=C2\N=C(C(C)(C)C)OC2=O)c(OC)c1,64.4
9,CCN(C[C@H]1N[C@@](C)(C(=O)OC)[C@H]2C(=O)N(C)C(=O)[C@@H]12)C(=O)C1CCCCC1,1.05
10,CS(=O)(=O)Nc1ccccc1C(=O)NC1CC2CCC1C2 (centres undefined),-26.9
11,COc1ccc(NC(=O)Cn2c(=O)n(CC3CCCO3)c(=O)c3cc(OC)c(OC)cc32)cc1OC (centres undefined),3.8
12,COC(=O)c1ccccc1OCCOCCOc1cccc2cccnc12,-0.9
13,O=C1OCCC1Sc1nnc(-c2ccc3c(c2)OCO3)o1 (centres undefined),0.17
14,O=C(c1ccc(Cl)cc1)N1CCCCC(Sc2nnc(-c3ccc4c(c3)OCO4)o2)C1=O (centres undefined),17.2
15,Cc1ccc(S(=O)(=O)N(C)C)cc1-n1c(SCC(=O)Nc2ccc(F)cc2)nc2ccccc2c1=O,26.8
16,CC(=O)/C=C\c1ccccc1OC(=O)c1cc2ccccc2oc1=O,18
17,COC(=O)c1ccccc1OC(=O)c1cc2ccccc2oc1=O,17.4
18,Cc1ccc(NC(=O)C2(S(=O)(=O)c3ccc(C)cc3)CC2)cc1,7.01
19,CCCCOc1ccc(C(=O)NCC(=O)NNC(=O)c2ccco2)cc1,9.92
20,COc1ccc(C(=O)NC(=S)NNC(=O)c2ccco2)cc1,78.5
21,CCCC(=O)Nc1ccc(C(=O)NNC(=S)NC(=O)c2cccs2)cc1,-6.93
22,CCCOc1ccc(C(=O)Nc2ccc(NC(=O)c3cccs3)cc2)cc1,-8.66
